SMILES strings stand for the structures. Values without a mark were called inactive. The source made the active and inactive calls.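 How the source made its calls: active means high combined rank on largest and smallest cell-count-weighted shift across three tests, rank score above 45, floors 50 and 25 (some results past the limit were not filed as active); inactive means the rest.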

This assay in a line: activators of LNCaP cell differentiation, retest, confirmation, side scatter shift, flow cytometry (AID 1069).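 Further: LNCaP human prostate cancer cells in low-serum medium with charcoal-stripped FBS; percent of cells with raised granularity gated so DMSO controls show 10%.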 As to conditions: 4 d, at 100 µM, hits give high values. For orientation: Flow cytometry measures light scatter and fluorescence of single cells or particles in a stream.
For the compound `Cc1cc(=O)c2ccccc2[nH]1`, the side scatter shift was 11.2%.

As to `Cc1cccc(-c2nc(CN3CCCC(C(=O)NC4CCCCCC4)C3)c(C)o2)c1` (stereo not drawn), the side scatter shift is 41.2%.

`COc1ccc(N2CCN(c3oc(COc4ccccc4Cl)nc3C#N)CC2)cc1`: the side scatter shift was 24.8%.

Take `COc1ccc(Cc2n[nH]c(=O)c3ccccc23)cc1OC`: the side scatter shift is 5.3%.

With `COc1ccc2nc(NC(=O)C(NS(=O)(=O)c3cccs3)C(C)C)sc2c1` (stereo not drawn), the side scatter shift was 35.8%.

Consider `O=C(NCCCN1CCOCC1)c1cc2c(s1)CSC2`, for which the side scatter shift is 13.1%.

`Cn1nc(-c2ccc(Cl)cc2)c2cc(C(=O)NCCCN3CCOCC3)sc21`: the side scatter shift is 63.6% (active).

Regarding `Cc1ccc(Cl)cc1N1CCN(C(=O)c2cc3c(=O)n(C)c4ccccc4c3n2C)CC1`, the side scatter shift was 12.9%.

Take `COc1ccc(NC(=O)NCCCN2CCN(c3cc(C)ccc3C)CC2)cc1`: the side scatter shift was 0%.

With `COc1ccc(N2CCN(CCCNC(=O)C3(S(=O)(=O)c4ccc(Cl)cc4)CC3)CC2)cc1`, the side scatter shift is 26.9%.

Regarding `Cc1ccc(CN2CCSc3ccc(C(=O)N4CCN(c5ncccn5)CC4)cc32)cc1`, the side scatter shift is 18.6%.

Take `CCN(CC)CCCNC(=O)c1cc(-c2ccc(Cl)c(Cl)c2)on1`: the side scatter shift is 22.7%.

`COc1cccc(Oc2cnc(N)nc2-c2ccc(OC)cc2O)c1`: the side scatter shift is 22.2%.

Regarding `COc1ccc(S(=O)(=O)Nc2ccc(F)c(Cl)c2)cc1OC`, the side scatter shift was 44.4%.

Take `CN(CC(O)COc1ccc(OCC(O)CN(C)C2CCCCC2)cc1)C1CCCCC1` (stereo not drawn): the side scatter shift was 49.4% (active).

As to `CCc1ccc(-c2nc(CN3CCC(C(=O)N4CCN(c5ccccn5)CC4)CC3)c(C)o2)cc1`, the side scatter shift was 30%.

Consider `O=C(COc1ccc(S(=O)(=O)N2CCCC2)cc1Cl)NC1CC1`, for which the side scatter shift is 3.1%.

In the case of `Cc1ccc2[nH]c(=O)c3cc(C(=O)N(C)Cc4ccco4)sc3c2c1`, the side scatter shift is 4.2%.

With `CCCS(=O)(=O)N1CCCC(C(=O)NCCCN2CCN(c3ccc(F)cc3)CC2)C1` (stereo not drawn), the side scatter shift was 8.2%.

In the case of `CCn1c(=N)n(CC(O)COc2cccc(C)c2)c2ccccc21` (stereo not drawn), the side scatter shift was 0%.

As to `CC(C)(C)OC(=O)N1CCC(C(=O)N2CCCCCC2)CC1`, the side scatter shift is 16.1%.

Regarding `O=C(NCCCN1CCN(c2cccc(Cl)c2)CC1)C1CCC(=O)N1Cc1ccccc1Cl` (stereo not drawn), the side scatter shift was 33.3%.

Regarding `Cc1oc(-c2cccc(Cl)c2)nc1CN1CCC(C(=O)NCc2cccnc2)CC1`, the side scatter shift is 28.9%.

For `O=c1cc(N2CCN(c3ccc(F)cc3)CC2)[nH]c(=O)n1C1CCCCC1`, the side scatter shift was 16.8%.

`CCN1C=C(Cc2cccs2)C2=C(C1)C(c1cccs1)C(C#N)=C(N)O2` (stereo not drawn): the side scatter shift is 20%.

`Cc1oc(-c2ccc(Cl)cc2)nc1CN1CCC(C(=O)N2CCN(Cc3ccccc3)CC2)CC1`: the side scatter shift is 33.3% (active).

As for `Cc1ccc(Cn2c(C(=O)NCCCN3CCOCC3)cc3sccc32)cc1`, the side scatter shift was 20.1%.

Consider `Cc1oc(-c2ccc(Cl)cc2)nc1CN1CCC(C(=O)NCc2cccnc2)CC1`, for which the side scatter shift was 30%.

Consider `O=C(CSc1nc2sc3c(c2c(=O)n1-c1ccccc1)CCCC3)NCc1ccco1`, for which the side scatter shift is 24%.

Take `Cc1oc(-c2cccc(Cl)c2)nc1CN1CCCC(C(=O)NC(C)c2ccc3c(c2)OCCO3)C1` (stereo not drawn): the side scatter shift is 0%.

As to `Cc1ccc(C)c(N2CCN(C(=O)CCNC(=O)Cn3ccc4ccccc4c3=O)CC2)c1`, the side scatter shift was 25%.

As for `Cc1ccc(-c2noc(CCC(=O)NC3CCN(Cc4ccccc4)CC3)n2)cc1`, the side scatter shift was 33.3%.

As to `Cc1ccccc1-c1nc(CN2CCCC(C(=O)NCc3cccnc3)C2)c(C)o1` (stereo not drawn), the side scatter shift is 13.7%.

Take `COc1ccc(-c2oc3ncn(CCN4CCOCC4)c(=N)c3c2-c2ccc(OC)cc2)cc1`: the side scatter shift was 42.3%.

Regarding `CCOC(=O)N1CCN(C(=O)CN(c2cccc(C(F)(F)F)c2)S(=O)(=O)c2ccccc2)CC1`, the side scatter shift is 11.7%.

On to `CCN1CCN(C(c2cccs2)C(C)NS(=O)(=O)c2ccc(Br)cc2)CC1` (stereo not drawn), for which the side scatter shift was 82.4%.

Consider `CCn1c(=O)cc(SCC(=O)NCCCN2CCN(c3ccc(F)cc3)CC2)c2ccccc21`, for which the side scatter shift is 14.3%.

On to `Cc1ccc2c(c1)-c1c(cnn1CC(=O)Nc1ccccc1N1CCN(C)CC1)CO2`, for which the side scatter shift was 9.6% (active).
